# TbPYK inhibitor – T. brucei pyruvate kinase inhibition; Q57TT1; TbPYK enzyme, Kinase-Glo Plus ATP luminescence, 45 min; Potency, µM (series often up to 76.8 µM), inactives show top-dose activity, negative = inhibition, hits mostly inhibitors; actives 0.12% (n = 410,000); AID 624173; further: potency means the concentration at half of the fitted maximal effect; on the % scale 0 is the no-effect control and ±100 the full control effect; nearly all actives have a fitted effect of over 50% in size
#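 Enzyme and substrate buffer are dispensed first and compound is pin-transferred. ADP at 130 uM final then starts the reaction, which runs 45 min at room temperature. Detection reagent is added for 10 min before luminescence is imaged.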
# Shiga toxin inh – Shiga toxin inhibition; actives 9.2% (n = 290,000); AID 2315; Vero cells, Shiga toxin protein synthesis inhibition reporter; inhibition, % at 38.7 µM; in the data active means inhibition mostly above about 28%, no sharp cut-off; inactive means mostly below about 43%; further: 0% is about no effect
# FBPA Giardia inh – Giardia lamblia aldolase inhibition | Potency, µM (series often up to 59.6 µM), inactives show at the highest dose activity, negative = inhibition, actives largely listed as inhibitors | A8B2U2 | AID 2451 | purified Giardia FBPA | actives 0.71% (n = 290,000); further: potency means the concentration at half of the fitted maximal effect; on the % scale 0 is the no-effect control and ±100 the full control effect; nearly all actives have a fitted effect of over 55% in size
# Target sequence (A8B2U2 whole entry, looked up): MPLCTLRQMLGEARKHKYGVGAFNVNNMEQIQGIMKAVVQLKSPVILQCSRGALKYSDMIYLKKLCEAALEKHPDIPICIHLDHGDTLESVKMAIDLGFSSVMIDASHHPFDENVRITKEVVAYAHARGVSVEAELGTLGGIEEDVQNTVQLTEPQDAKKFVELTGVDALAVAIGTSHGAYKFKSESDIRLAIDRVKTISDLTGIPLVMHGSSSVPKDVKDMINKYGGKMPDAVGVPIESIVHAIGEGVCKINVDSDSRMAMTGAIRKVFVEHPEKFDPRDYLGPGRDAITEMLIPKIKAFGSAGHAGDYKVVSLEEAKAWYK
#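 40 nM FBPA preincubated 10 min at RT with compound (up to 57.5 uM final), then substrate plus GAPDH/TPI/NAD/arsenate coupling and diaphorase/resazurin added. Fluorescence read after 20 min at RT, 525/598 nm.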
# CHX counter – counter-screen hit for Shiga toxin inhibitors, cycloheximide | AID 2314 | max response, % | actives 12% (n = 300,000) | cell reporter, cycloheximide protein synthesis inhibition counterscreen; in the data active means max response mostly above about 13%, no sharp cut-off; inactive means mostly below about 14%; further: read at 38.3 µM for the half of the compounds with a filed dose; 0% is about no effect
# Sm TGR inh – inhibitors of Schistosoma mansoni thioredoxin glutathione reductase. purified TGR, DTNB reduction, TNB absorbance 405 nm. Potency, µM (highest dose often 114 µM), for inactives: top-dose activity change, negative = inhibition, actives largely listed as inhibitors. actives 3% (n = 360,000). AID 485364; further: potency means the concentration at half of the fitted maximal effect; on the % scale 0 is the no-effect control and ±100 the full control effect; nearly all actives have a fitted effect of over 60% in size
#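 First, TGR (20 nM dispensed) and NADPH were mixed with compound. Second, a 15 min room-temperature incubation followed. Third, further NADPH and then DTNB were added to start the reaction. Finally, TNB absorbance was monitored kinetically.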
# LmPK inhibitor – inhibitors of Leishmania mexicana pyruvate kinase; actives 0.37% (n = 290,000); purified LmPK, Kinase-Glo ATP luminescence, 1 h; AID 1721; Q27686; Potency, µM (series often up to 57.5 µM), for inactives: top-dose activity change, negative = inhibition, hits mostly inhibitors; further: potency means the concentration at half of the fitted maximal effect; on the % scale 0 is the no-effect control and ±100 the full control effect
#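 Kinase-Glo luminescence read after 1 h RT reaction of 0.1 nM LmPK with 0.5 mM PEP and 0.1 mM ADP. Activity scaled between uninhibited and enzyme-free controls.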
# Numbers without * were called inactive; ? = inconclusive; / = no result shown; [ ] = remark or other dose. This excerpt belongs to a sample that is enriched for hits. Unless noted, the call rests on the fitted dose curve; in most records, active means well fitted curve in the direction sought with a large enough effect; inconclusive means small, poorly fitted or top-dose-only effect, or another doubt; inactive means no such curve, though single readings can be large; an effect the other way counts as inactive or inconclusive.
SMILES,TbPYK inhibitor,Shiga toxin inh,FBPA Giardia inh,CHX counter,Sm TGR inh,LmPK inhibitor
CCOc1ccc(CNCc2c(C(=O)O)n(Cc3ccccc3F)c3cc(OC)ccc23)cc1,0%,/,/,/,-10%,/
COc1ccc(C2=NO[C@@H]3[C@@H]4C[C@@H]([C@H]5C(=O)N(c6ccc7c(c6)OCO7)C(=O)[C@@H]45)[C@H]23)cc1OC,-4%,-6,-13%,-4,-24%,2%
Cc1ccc(Cl)cc1N1CCN(S(=O)(=O)c2c(C)[nH]c(C)c2C(=O)N2CCCCC2)CC1,1%,-5,7%,-3,-1%,8%
CC1CCc2nc(NC(=O)CSc3nc4ccccc4o3)sc2C1 (stereo not drawn),1%,85*,0%,52*,-21%,9%
COc1ccc(C(=O)Nc2ccccc2C(=O)NC(Cc2ccc(O)cc2)C(=O)NNC(=O)c2ccc(C)cc2)cc1 (stereo not drawn),-2%,-6,-8%,9,1%,-1%
Cc1cccc(NC(=O)c2cnn3ccccc23)c1C,0%,78*,-6%,50*,8%,1%
CCOC(=O)c1c(NC(=O)CCCOc2ccc(C)cc2)sc2c1CCC(C)C2 (stereo not drawn),-4%,/,/,/,9%,/
COc1ccc(C(=O)/C=C/c2cn(CN3CCN(C)CC3)c3ccccc23)cc1,-1%,49*,-20%,43*,-15%,5%
CN(c1cc(Cl)c2c(c1)OCO2)c1cc2c(c3c1ccn3C)C1CCC2C1 (stereo not drawn),1%,/,/,/,/,/
CC(C)(C)c1ccc(CN2N=Nc3ccccc3S2(=O)=O)cc1,0%,9,?,6,13µM*,-13%
Cc1cc(C(=O)Nc2sc3c(c2C#N)CCC3)no1,2%,38*,-4%,26*,-9%,1%
Cc1ccc(S(=O)(=O)N2C[C@H]3[C@H]4C(=O)N(c5ccccc5)C(=O)[C@H]4C[C@H](OC(=O)NCc4ccccc4)[C@@]3(O)C2)cc1,4%,/,/,/,/,/
Cc1csc(NC(=O)c2ccco2)c1C(=O)c1ccccc1,-1%,-15,3%,-3,0%,3%
COc1cccc(C(=O)NCC(=O)N/N=C/c2cccc(OC(=O)c3ccc([N+](=O)[O-])cc3)c2)c1,-9%,12,3%,-2,3%,-5%
CCOc1cc(N2CCOCC2)c(OCC)cc1NC(C)C(=O)N1CCN(CC)CC1 (stereo not drawn),5%,-8,5µM*,-3,-33%,-7%
CN=C(NC#N)NCCSCc1csc(N=C(N)N)n1,-1%,/,-12%,/,/,/
CC(C)(C)c1cc(NC(=O)Nc2ccccc2)no1,6%,70*,-4%,33*,1%,2%
Cc1csc(NC(=O)CCc2nc3ccccc3s2)n1,-7%,37,-13%,24*,32%,5%
Cc1sc2nc(SCC(=O)Nc3ccc(Cl)c(C(=O)O)c3)[nH]c(=O)c2c1C,-11%,/,/,/,/,/
O=C(Cn1cnc2c(nnn2Cc2ccccc2)c1=O)Nc1ccc2c(c1)OCCO2,-2%,-25,/,1,-5%,-4%
O=C(Nc1ccc(Cc2ccncc2)cc1)c1cccc([N+](=O)[O-])c1,3%,-23,-8%,23*,-3%,1%
COc1ccc(N2CCN(C(=O)c3cc(S(=O)(=O)N4CCCCCC4)ccc3OC)CC2)cc1,-13%,/,/,/,5%,/
COc1ccc(Cc2nc3c4cnn(-c5ccccc5Br)c4ncn3n2)cc1,6%,/,/,/,5%,/
Cc1ccc(Nc2nc(CSc3nnnn3C)cs2)cc1,-6%,42*,-13%,39*,?,2%
Cc1ccc(NS(=O)(=O)c2ccc(C(=O)NCCCN3CCCC3=O)cc2)cc1,-6%,/,/,/,-22%,/
SMILES,TbPYK inhibitor,Shiga toxin inh,FBPA Giardia inh,CHX counter,Sm TGR inh,LmPK inhibitor
S=C(NCCc1ccccn1)NC1CC2CCC1C2 (stereo not drawn),-3%,43,2%,27*,2%,0%
C/C(=N\Nc1ccc(C)c(Cl)c1)c1cccnc1,-1%,89*,-11%,41*,14µM*,-5%
Clc1ccc(CNc2ccccc2NCc2ccc(Cl)nc2)cn1,-19%,-7,-22%,15,-10%,0%
CCOC(=O)N1CCN(C(=O)c2ccc3nc(N4CCC(C)CC4)sc3c2)CC1,-9%,42*,5%,24*,-26%,-2%
COc1ccc(CNc2ncnc3ccc(-c4ccc(C(=O)N(C)C)cc4)cc23)c(OC)c1,/,/,4%,/,/,/
Cc1cccc(NCc2ccccc2O)c1,-6%,25,-6%,18*,-2%,-2%
O=C(CSc1ccccn1)Nc1ccc(Cl)cn1,-12%,44,0%,23*,15%,1%
Cc1cc(Cl)c(OCCOCCN2CCC(C)CC2)c(Br)c1,8%,-6,-14%,-7,-1%,-5%
CCOC(=O)Cc1ccc(NC(=O)c2cccc([N+](=O)[O-])c2)cc1,-5%,62*,-9%,21*,/,-15%
O=S(=O)(Nc1ccc(F)cc1)N1CCOCC1,7%,4,2%,34*,12%,2%
COC(=O)c1c(NC(=O)Cc2ccc(OC)c(S(=O)(=O)N3CCOCC3)c2)sc(C)c1C,-13%,/,/,/,1%,/
COC(=O)C1=C(CS(=O)(=O)c2cc(Cl)ccc2OC)NC(=O)NC1c1ccc(O)c(OC)c1 (stereo not drawn),0%,-6,6%,-5,-15%,6%
O=C1COc2cc(S(=O)(=O)NCc3ccco3)c(Cl)cc2N1,5%,/,/,/,16µM*,/
Cc1c(C(=O)OCCN2CCCCC2)oc2ccccc12,6%,21,-8%,14*,-19%,-3%
N/C(=N\N=C\c1ccc2c(c1)OCO2)c1nonc1N,-17%,75*,1%,45*,28%,11µM*
O=C(NCC(=O)N1CCN(Cc2ccccc2)CC1)c1ccc(Br)o1,-4%,16,7%,14*,0%,4%
COC(=O)C1CCN(C(=O)c2oc3c(Cl)cc(C)cc3c2C)CC1,-8%,76*,7%,47*,?,-5%
COc1ccc(-c2cc(C(=O)N3CCN(S(=O)(=O)c4ccccc4)CC3)[nH]n2)cc1,-2%,20,-13%,5.9*,-11%,-3%
CCOC(=O)N1CCN(C(=O)c2ccc(CS(=O)(=O)c3c(Cl)cccc3Cl)o2)CC1,-4%,12,6%,-1,45µM*,3%
C=CC1=C2C=C(C3CC3)N(Cc3ccco3)C=C2C(=O)C(C)(OC(=O)c2ccco2)C1=O (stereo not drawn),/,/,6%[12.9 µM],/,/,-2%[11.5 µM]
COc1cc(/C=C/C(=O)O)cc(S(=O)(=O)N2CCCc3ccccc32)c1OC,-16%,13,-14%,12*,67%,4%
Clc1ccc(OCc2nnc(-c3ccccc3Br)o2)c(Cl)c1,-2%,83*,8%,39*,1%,6%
CCc1ccccc1Nc1ncnc2c1cnn2-c1ccc(Cl)cc1,1%,/,/,/,0%,/
